# Screen size: about 400,000 compounds; about 2,100 (0.53%) were called active. Another 14% or so got no clear call; they are omitted. The rule behind the calls is not given here. What follows is part of a selection rich in actives, with near analogues and random picks from the rest.
# Biological target: Ataxin-2 (Homo sapiens) (UniProt Q99700)
# Assay: qHTS for Inhibitors of ATXN expression.
# Format: functional
# Sequence of Ataxin-2 (Homo sapiens) (Q99700 whole entry): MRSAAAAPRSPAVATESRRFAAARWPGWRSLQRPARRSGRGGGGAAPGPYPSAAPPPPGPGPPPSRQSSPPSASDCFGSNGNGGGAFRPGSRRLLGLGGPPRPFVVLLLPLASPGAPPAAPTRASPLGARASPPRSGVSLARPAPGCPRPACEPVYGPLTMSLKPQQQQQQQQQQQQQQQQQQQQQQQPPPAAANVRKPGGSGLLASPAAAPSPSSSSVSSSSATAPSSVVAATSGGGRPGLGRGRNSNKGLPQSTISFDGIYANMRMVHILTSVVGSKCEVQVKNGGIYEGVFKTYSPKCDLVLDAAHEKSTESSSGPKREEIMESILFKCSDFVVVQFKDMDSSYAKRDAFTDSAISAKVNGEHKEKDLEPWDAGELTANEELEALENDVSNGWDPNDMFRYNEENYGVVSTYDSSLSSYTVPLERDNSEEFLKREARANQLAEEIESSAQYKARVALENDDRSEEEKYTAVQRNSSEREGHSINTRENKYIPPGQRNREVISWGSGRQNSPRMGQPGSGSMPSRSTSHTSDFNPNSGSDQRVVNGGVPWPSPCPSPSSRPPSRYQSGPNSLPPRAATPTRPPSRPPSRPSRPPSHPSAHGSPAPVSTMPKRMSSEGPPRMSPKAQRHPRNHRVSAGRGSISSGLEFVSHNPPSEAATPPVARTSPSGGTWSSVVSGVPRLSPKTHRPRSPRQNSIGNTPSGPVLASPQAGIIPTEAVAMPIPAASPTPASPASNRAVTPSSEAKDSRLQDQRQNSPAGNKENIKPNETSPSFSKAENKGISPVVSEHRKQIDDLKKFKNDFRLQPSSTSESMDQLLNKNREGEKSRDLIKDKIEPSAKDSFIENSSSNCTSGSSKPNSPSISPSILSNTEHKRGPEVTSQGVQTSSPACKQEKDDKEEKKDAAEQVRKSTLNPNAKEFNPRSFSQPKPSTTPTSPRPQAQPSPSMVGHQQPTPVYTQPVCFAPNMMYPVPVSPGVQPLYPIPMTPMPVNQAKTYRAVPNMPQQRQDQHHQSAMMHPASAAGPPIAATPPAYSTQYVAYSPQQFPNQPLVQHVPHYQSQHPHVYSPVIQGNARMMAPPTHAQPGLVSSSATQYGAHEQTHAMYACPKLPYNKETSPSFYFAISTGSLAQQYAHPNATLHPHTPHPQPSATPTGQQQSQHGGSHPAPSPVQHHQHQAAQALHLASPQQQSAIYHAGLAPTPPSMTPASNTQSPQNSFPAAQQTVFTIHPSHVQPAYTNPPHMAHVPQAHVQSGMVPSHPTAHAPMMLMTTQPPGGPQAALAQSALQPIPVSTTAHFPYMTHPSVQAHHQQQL
row,Compound,Potency
1,CC(=O)N1c2c(cc(Br)cc2S(=O)(=O)NCc2ccc(C)cc2)CC1C (stereo not drawn),inactive
2,Cc1cccn2c(=O)c3cc(C(=O)NCc4cccnc4)c(=N)n(CCCO)c3nc12,inactive
3,CCOCCCn1/c(=N/C(=O)c2cccs2)c(C#N)cc2c(=O)n3ccccc3nc21,inactive
4,CCc1ccc(N(C(=O)c2ccco2)C(C(=O)NC2CCCC2)c2ccncc2)cc1 (stereo not drawn),inactive
5,CC1=C(C(=O)NCCCOC(C)C)C2(CCC(C)CC2)OC1=O (stereo not drawn),inactive
6,Cc1ccc2nc(C)c3c(c2c1)N(c1ccc(F)cc1)CC3,inactive
7,COc1ccc(C)cc1N(C(=O)c1ccccc1F)c1nc2ccccc2s1,inactive
8,CCOC(=O)c1cnn2c(O)cc(C)nc12,inactive
9,Cc1cccc(NC(=O)C(C)Oc2ccc(C)nc2[N+](=O)[O-])c1 (stereo not drawn),inactive
10,COc1cc(/C=C(\C#N)c2nc3ccccc3n2C)cc(OC)c1O,inactive
11,CCOC(=O)c1ccc(NC(=O)CC2C(=O)N(c3ccccc3)C(=O)N2Cc2ccc(C)cc2)cc1 (stereo not drawn),22.4 µM (active)
12,CCN(CC)c1ccc2cc(S(=O)(=O)c3ccc(C)cc3)c(=O)oc2c1,inactive
13,Oc1ccccc1/C=N/n1c(S)nnc1COc1ccccc1,inactive
14,OCCNc1c2ccccc2nc2c(F)c(F)c(F)c(F)c12,inactive
15,CN1CCN(S(=O)(=O)c2cc([N+](=O)[O-])ccc2N/N=C/c2ccc(Cl)cc2)CC1,inactive
16,Cc1cc(C(=O)N/N=C/c2cn(C)nc2C)c2ccccc2n1,inactive
17,N#C/C(=C\c1c(Oc2ccccc2F)nc2ccccn2c1=O)C(=O)NC1CCS(=O)(=O)C1 (stereo not drawn),inactive
18,Cn1c(SCC(=O)NCC2CCCO2)ncc(C(=O)Nc2ccc(Cl)cc2)c1=O (stereo not drawn),35.5 µM (active)
19,CC1CCN(CCCNC(=O)c2cc3c(Cl)nc4ccccc4c3s2)CC1,39.8 µM (active)
20,O=C(c1ccc(Cl)cc1)C(CN1CCCC1)c1ccccc1 (stereo not drawn),22.4 µM (active)
21,Cc1ccc(CNC(=O)c2c(Nc3c(C)cccc3C)sc(C(=O)c3ccccc3)c2N)cc1,39.8 µM (active)
22,CCO/C(O)=C1/C(CC)=Nc2ccccc2N=C1NS(=O)(=O)c1cccc(C(C)=O)c1,inactive

row,Compound,Potency
1,COc1ccc(-c2c/c(=N\c3nc(-c4ccccc4)c(C)s3)c3ccccc3o2)cc1O,31.6 µM (active)
2,CC[C@@]1(c2ccccc2OC)ON(c2ccccc2C(F)(F)F)C1=O,22.4 µM (active)
3,CCC1CCCCN1C(=O)c1ccc(OC2CCN(C(=O)COC)CC2)cc1 (stereo not drawn),inactive
4,c1ccc2c(-c3ccc(OCCN4CCCCC4)cc3)c(-c3ccsc3)sc2c1,39.8 µM (active)
5,CC(=O)/N=c1\c(C#N)cc2c(=O)n3ccccc3nc2n1CCCOC(C)C,inactive
6,CCn1cc(Cl)c(C(=O)Nc2cc(C(=O)OC)cc(C(=O)OC)c2)n1,inactive
7,CCc1cccc(CC)c1N1C(=O)C2=C(SCCCS2)C1=O,inactive
8,O=C(C(Cc1ccccc1)n1cccc1)N1CCCCC1 (stereo not drawn),inactive
9,CC(C)CC(=O)/C=C/n1c(=S)oc2ccccc21,31.6 µM (active)
10,Cc1nc2c(OCc3ccc(Cl)cc3Cl)cccn2c1N(C)Cc1cccs1,8.91 µM (active)
11,Cc1[nH]c(N=Nc2ccccc2)nc1N=Nc1ccccc1,20 µM (active)
12,COCCn1c(=N)c(C(=O)NC2CCCC2)cc2c(=O)n3cc(C)ccc3nc21,inactive
13,COc1ccc(C)cc1NC(=O)CN(C)S(=O)(=O)c1ccc2c(c1)CC(C)N2C(C)=O (stereo not drawn),inactive
14,O=C(Nc1c(C(=O)c2ccc(F)cc2)oc2ccccc12)c1cc(-c2ccccc2)on1,inactive
15,CCOC(=O)/C(=C\C=C1/Sc2cc(OCC)c(OCC)cc2N1CC)C(C)=O,inactive
16,COc1ccc2c(c1)CCC1=C2N=C(S)NC1c1ccc(N(C)C)cc1 (stereo not drawn),inactive
17,CCCn1nc(NC(=O)c2cccs2)c2cc3cc(C)ccc3nc21,inactive
18,O=C(O)c1cc2cc(Cl)cc(Cl)c2oc1=O,inactive
19,O=C(CN1C(=O)NC(Cc2c[nH]c3ccccc23)C1=O)Nc1ccc(F)c(F)c1F (stereo not drawn),inactive
20,CCOC(=O)CCc1c(C)c2cc3c(c(C)c2oc1=O)OCN(CCc1ccccc1OC)C3,inactive
21,Clc1cccc(N2CCN(c3ncnc4c3nc3n4CCCCC3)CC2)c1,14.1 µM (active)
22,Cc1cc(Cl)ccc1C(=O)C1CCCN(C(=O)/C=C/c2cnn(C)c2)C1 (stereo not drawn),inactive

row,Compound,Potency
1,CN(Cc1ccon1)C(=O)CC1C(=O)NCCN1CC(C)(C)C (stereo not drawn),inactive
2,CCN(CC)CCCC(C)n1c2nc(=O)[nH]c(=O)c-2nc2cc(Cl)ccc21 (stereo not drawn),inactive
3,COc1ccc(Oc2ccc(/C=C/C(=O)c3cccc(OC)c3)cc2[N+](=O)[O-])cc1,39.8 µM (active)
4,O=C(NCC(O)c1ccc([N+](=O)[O-])cc1)C1CCCCC1 (stereo not drawn),inactive
5,Cc1cc(-c2ccnc(-n3ncc(C(=O)NCC4COCCO4)c3C3CC3)n2)c(C)s1 (stereo not drawn),inactive
6,CC1CCc2c(sc3ncn(CC(=O)N4CCCCC4)c(=O)c23)C1 (stereo not drawn),inactive
7,O=C(NCc1nc2ccccc2[nH]1)C1=C[C@@H](c2ccc(Br)cc2)C[C@@H](OCCCCO)O1,31.6 µM (active)
8,COc1ccc2oc(=O)c(C(=O)NC3CCCCCC3)cc2c1,inactive
9,Cc1cccc(Nc2nc(NCc3ccco3)c3ccccc3n2)c1,25.1 µM (active)
10,CCOc1cc(/C=C2\COc3ccccc3C2=O)cc(Br)c1OCC(=O)N(C)C,28.2 µM (active)
11,O=C(N/N=C/c1sc(N2CCOCC2)nc1-c1ccccc1)c1cccc(S(=O)(=O)N2CCCC2)c1,inactive
12,Cc1ncc(CO)c(/C=N/NC(=O)c2ccccc2Br)c1O,inactive
13,CCN1CCN(C(CC(C)C)c2nnnn2CS(=O)(=O)c2ccc(C)cc2)CC1 (stereo not drawn),inactive
14,COc1ccc(Nc2nc3c(C)cccc3cc2C#N)cc1,inactive
15,CCOc1ccc(NC(=O)c2cn(CC(C)C)c(=O)c3c2c2ccccc2n3C)cc1,17.8 µM (active)
16,CCCS(=O)(=O)c1nnnn1-c1cccc(OC)c1,35.5 µM (active)
17,C#CC(=O)N(c1ccc(OC)cc1OC)C(C(=O)NC1CCCC1)c1cccs1 (stereo not drawn),2.12 µM (active)
18,COC(=O)c1scc(C)c1NC(=O)c1ccc(Cl)cc1,inactive
19,Cc1cccc(C(=O)NCCc2nc3ccccc3n2Cc2ccc(Cl)cc2)c1,28.2 µM (active)
20,O=C(CN(c1ccc(Br)cc1)S(=O)(=O)c1ccc(Cl)c([N+](=O)[O-])c1)NCC1CCCO1 (stereo not drawn),31.6 µM (active)
21,O=C(O)c1ccc(S(=O)(=O)N2CCN(c3ccccn3)CC2)cc1,inactive
22,COc1ccc(-c2nc3c(-c4ccc(Cl)cc4)cnn3cc2C)cc1F,inactive

row,Compound,Potency
1,Cc1ccc(F)cc1NC(=O)N1CCCN(c2ccc(C(F)(F)F)cn2)CC1,inactive
2,CCC(=O)Nc1c(OC(=O)CC)ccc2c(C)cc(=O)oc12,inactive
3,O=C(c1cnn(-c2ccccc2)c1)c1ccccc1O,inactive
4,Cn1c(C(=O)N2CCc3ccccc3C2)cc2c(=O)n3ccccc3nc21,inactive
5,O=C(N/N=C/c1ccc(N2CCOCC2)cc1)c1ccccc1OCCOc1ccccc1,inactive
6,Cc1ccccc1CNc1ccc(C(CC(N)=O)NC(=O)c2ccc(Br)cc2)cc1[N+](=O)[O-] (stereo not drawn),39.8 µM (active)
7,CC(C)OCCCn1c(-c2ccco2)nc2nc3ccccc3nc21,inactive
8,CCCCN(C(=O)NC(=O)C1=C(N2CCOCC2)/C(=C/c2ccccc2)CC1)S(C)(=O)=O,inactive
9,O=C(NCCCn1ccnc1)C(=O)NCC1OCCN1S(=O)(=O)c1ccc(F)cc1 (stereo not drawn),inactive
10,Cc1ccc(F)c([C@H]2[C@H]3C=CC[C@@H](C)[C@@H]3C(=O)N2Cc2ccccc2)c1,39.8 µM (active)
11,CCOc1cc2c(cc1/C=C1/NC(=O)N(CC(=O)OC)C1=O)OCO2,inactive
12,O=[N+]([O-])c1cncc([N+](=O)[O-])c1Nc1cccc(O)c1,22.4 µM (active)
13,CC(=O)Nc1nn(CC(C)C)c2nc3ccc(C)cc3cc12,inactive
14,O=c1cc(-c2ccccc2)c2cc(Cl)c3c(c2o1)CN(Cc1ccccc1)CO3,inactive
15,NNc1nc2cccnc2n(CCNc2ncc(C(F)(F)F)cc2Cl)c1=O,inactive
16,O=C(CSc1ncccn1)N1CCc2ccccc2C1,inactive
17,O=C(C1CCCCC1)N1C[C@@H](n2cc(-c3ccc(F)cc3)nn2)[C@H](O)C[C@@H]1c1ccc(Cl)cc1,22.4 µM (active)
18,CCCn1nc(NC(=O)c2ccco2)c2cc3cc(C)ccc3nc21,inactive
19,CC(=O)c1cccc(S(=O)(=O)N2CCC(C(=O)Nc3cccc(C(=O)NC4CC4)c3)CC2)c1,inactive
20,CC1CCc2sc(C(=O)OCC(=O)NC(C)C)cc2C1 (stereo not drawn),inactive
21,O=C(CCNC(=O)Cn1cnc2ccccc2c1=O)NCC1CCCO1 (stereo not drawn),inactive
22,CC(=O)N1CCN(Cc2nc(O)c3c(-c4ccccc4)csc3n2)CC1,inactive

row,Compound,Potency
1,COc1ccc(C2=NN(C(=O)c3ccccc3)C(c3ccc(OC)c(OC)c3)C2)c(O)c1 (stereo not drawn),inactive
2,CC(C)CC1C(=O)N(Cc2cn(Cc3ccco3)nn2)CCS(=O)(=O)N1Cc1ccc(-c2cccc(CO)c2)cc1 (stereo not drawn),35.5 µM (active)
3,C=CCNC(=O)/C(C#N)=C/c1c(N2CCN(c3ccccc3)CC2)nc2c(C)cccn2c1=O,inactive
4,Cc1onc(-c2c(Cl)cccc2Cl)c1NC(=O)NNc1ccccn1,inactive
5,COc1ccc(-c2cn3nc(SCC(=O)NCC4CCCO4)ccc3n2)cc1 (stereo not drawn),inactive
6,Cc1ccc(S(=O)(=O)NC(C(=O)Oc2cc3oc(=O)cc(C)c3cc2Cl)C(C)C)cc1 (stereo not drawn),inactive
7,CSc1nsc(SCC(=O)NCc2ccc(C)cc2)n1,inactive
8,O=S(=O)(c1ccccc1)N1CCN=C1SCc1cccnc1,inactive
9,COc1ccc(-c2csc(NC(=O)CSc3nnnn3C)n2)c(OC)c1,inactive
10,COc1ccc2nc(O)c(C(=O)O)cc2c1,inactive
11,Cc1nn(CCN)c(C)c1Cl,inactive
12,C[C@@H]1C(c2cccc(Cl)c2)=NN(c2ccccc2)[C@H]1C(=O)N1CCOC1=O,inactive
13,O=C(CCl)Nc1cccc(Oc2ccccc2)c1,8.44 µM (active)
14,O=C(CCN1C(=O)/C(=C/c2ccc(F)cc2)SC1=S)Nc1cccnc1,inactive
15,Cc1cc(C)nc(Sc2ncnc(N)c2[N+](=O)[O-])n1,16.8 µM (active)
16,CNC(=O)c1sc(N2N=C3/C(=C\c4ccccc4)CCCC3C2c2ccccc2)nc1C (stereo not drawn),inactive
17,COC(=O)Cc1c(C)c2ccc3c(c2oc1=O)CN(Cc1ccc(C)cc1)CO3,inactive
18,CC1CCCCC12NC(=O)N(CC(=O)OCc1cccc(F)c1)C2=O (stereo not drawn),inactive
19,COc1cccc(N/C(SC)=C(/C#N)C(=O)NCc2cccs2)c1,inactive
20,CC(=O)OC[C@H]1O[C@@H](Oc2cc3ccc(=O)oc3cc2OC(C)=O)[C@H](OC(C)=O)[C@@H](OC(C)=O)[C@@H]1OC(C)=O,inactive

# — ChEMBL document CHEMBL1201862, “PubChem BioAssay data set” (2004)
